# Laboratory results published in ChEMBL document CHEMBL3988442, “University of Dundee, Small-Polar-MMV Screening Library” (2021).
# The whole screen tested about 48,000 compounds, of which about 13,000 (27%) showed an effect of 50% or more. This is one part of the list.
# Test system: Wolbachia pipientis
# Assay: Anti-Wolbachia Cell-Based Screen
# Type: functional
# Parameters: scale not given: in the data most compounds retested in dose-response had high values
# Conditions: 5 µM
row,Compound,Percent Effect [%]
1,CN(Cc1ccco1)C1CCC12CCN(C(=O)c1ccncc1)CC2 (stereo not given),-36.28
2,Cc1cccc(-c2nc(CN(Cc3cccs3)CC3CCCO3)no2)c1 (stereo not given),0.4556
3,O=c1cc(-c2cccnc2)nc(-c2ccc(CN3CC[C@@H](O)C3)cc2)[nH]1,3.03
4,Cc1cccn2cc(CC(=O)N3CCCC(n4cncn4)C3)nc12 (stereo not given),3.172
5,O=C(NC[C@H]1OC[C@@H]2CCN(Cc3ccco3)C[C@@H]21)c1ccnnc1.O=C(O)C(F)(F)F,121
6,CNS(=O)(=O)c1ccc(C(=O)NCCNc2ncccn2)cc1,1.025
7,CC(C)CN1C(=O)CC[C@H]2CN(Cc3ncc[nH]3)CC[C@H]21,-0.2124
8,CCN(Cc1ccc2cccc(O)c2n1)CC1CCCO1 (stereo not given),12.41
9,CC(C)Cn1cnc(S(=O)(=O)Nc2cccnc2-n2cccn2)c1,-21.79
10,CN(Cc1ccco1)[C@@H]1CN(Cc2nccn2C)[C@@H]2CCCO[C@H]12.O=C(O)C(F)(F)F.O=C(O)C(F)(F)F.O=C(O)C(F)(F)F,-0.8776
11,Cc1cc(C2CCCN(C(=O)c3ccc(OCC4CC4)nc3)C2)n[nH]1 (stereo not given),-13.31
12,CNC(=O)c1cccc(CC2COCCN(Cc3ccsc3)C2)n1 (stereo not given),152.2
13,O=C1CN(CCCNC(=O)Nc2cccc(Cl)c2F)CCN1,1.597
14,Cn1cccc1C(=O)N1C[C@@H]2C[C@@H](c3nnc(C4CC4)o3)O[C@@H]2C1,104.3
15,Cc1cc(-c2nc(-c3cccc(CN4CCOCC4)c3)no2)no1,-11.24
16,COc1cc(CCNC(=O)NCCC2CCCO2)ccc1C (stereo not given),-11.71
17,CCc1ccsc1C(=O)N(C)CCc1ccncc1,33.97
18,O=c1[nH]nc2nc(N3CCCC3)ccn12,-11.65
19,Cc1noc(C2CCCN(C(=O)c3ccc(F)cc3F)C2)n1 (stereo not given),-2.652
20,CC(C)C1SCC(=O)Nc2c1cnn2-c1ccc(Cl)cc1 (stereo not given),114.3
21,CSc1ccc(C(=O)N2CC(=O)N(Cc3cccs3)CC(O)C2)cc1 (stereo not given),110.9
22,O=C(CNc1cc2c(cc1Cl)OCCCO2)NCc1ccc(F)cc1,5.92
23,Cn1ccnc1CN1CCc2c(COCC3CC3)nn(C)c2C1,104.2
24,COCc1nc(CNC2CCSCC2)no1,-3.755

row,Compound,Percent Effect [%]
1,O=C(CN1C(=O)CCC1=O)NCc1cc(C2CC2)n(C2CCCC2)n1,-8.442
2,CN(C)c1ccnc(C2CCCN2)n1.Cl (stereo not given),126.4
3,O=C(CCn1ccc2ccccc21)N1CCC(Nc2cccnc2)CC1,-9.935
4,Cc1cc(C2CCCN(C(=O)CCc3cscn3)C2)n[nH]1 (stereo not given),93.55
5,COC(=O)NC1(C(=O)NCc2ccc(-c3ccn[nH]3)cc2)CCCC1,-10.61
6,COC(=O)NCC(=O)N(C)Cc1csc(C)n1,0.6719
7,Cn1ccc(C(=O)N2CCN(c3ncccn3)CC2)cc1=O,-7.771
8,CCc1nc(CC(=O)N2CCC(C(=O)N3CCCC3)CC2)cs1,-3.887
9,Cn1cc(N2CCN(c3ccc(C#N)c(Cl)c3)CC2=O)cn1,-30.5
10,O=C(CN1CCCCCC1=O)NC1CCc2nccn2C1 (stereo not given),0.7111
11,Cc1noc(CNc2ccccc2N2CCCCC2)n1,5.096
12,O=C(NC1CC1)N1CCCC2(CCCCN2)C1.O=C(O)C(F)(F)F (stereo not given),-8.648
13,Cn1cccc1-c1cc(C(=O)N2CCCC2c2ccc(C(N)=O)s2)[nH]n1 (stereo not given),-10.74
14,COCCCN(Cc1cnc(N2CCCC2)nc1)C1CCN(C)CC1,104.1
15,Cc1ccc2[nH]c(=O)cc(C(=O)NCCCn3nccc3C3CC3)c2c1,-8.543
16,C[C@]1(O)CN(CC(=O)N2CCCC2)CC[C@@H]1Oc1cccc(F)c1,121.7
17,O=C(c1nn(-c2ccccc2F)cc1O)N1CCCC1,-1.057
18,CCn1ncnc1C(C)NC(=O)C1CCN(C2CCCCC2)CC1 (stereo not given),-9.983
19,Cc1cc(C(=O)Cn2cnnc2[S+](C)[O-])cc(C)c1F (stereo not given),2.039
20,CC(C)Cc1cc(C(=O)N2CCC[C@H]2C(=O)N2CCOCC2)on1,-13.85
21,Cc1ccc(NC(=O)C2CCCN2C(=O)C2CC2)nc1 (stereo not given),4.832
22,O=C(NC[C@H]1CCCN1)c1cc(COc2cccc(C(F)(F)F)c2)[nH]n1,-12.79
23,O=C(CCOc1ccccc1F)N1CCCC1Cn1cccn1 (stereo not given),123.4
24,Cn1cc(CN2CCC3(CC2)CN(C(=O)c2cnccn2)CCO3)cn1,101.7

row,Compound,Percent Effect [%]
1,Cn1nc(COCC2CC2)c2c1CCN(C(=O)c1ccno1)C2,2.608
2,CCN1CCCC1CNC(=O)CCc1cccs1 (stereo not given),-0.4602
3,COc1ccnc(NC(=O)c2cscn2)c1,-4.154
4,CC(CC(=O)NS(=O)(=O)c1ccc2c(c1)OCCO2)c1ccc(F)cc1 (stereo not given),-2.674
5,c1ccc(NCc2cn3c(n2)CN(Cc2ccoc2)CC3)nc1,6.648
6,O=C1NC(C(=O)NCc2cccnc2Oc2ccc(F)cc2F)CO1 (stereo not given),106.1
7,OCC1CCCCN1Cc1nc(Cc2cccc(F)c2)no1 (stereo not given),-3.414
8,CCC(C)N(Cc1ccncc1)Cc1cccc(Cn2cccn2)c1 (stereo not given),-14.79
9,CCc1ncnc2c1CCN(C(=O)c1cccn1C)CC2,-9.929
10,Cc1ccc(-c2cccc(N3CCC(NC4CCOCC4)CC3)c2)cc1,106.4
11,Cc1cc(F)ccc1NC(=O)Cn1cc(C(=O)O)ccc1=O,-9.145
12,CCN(Cc1noc(CC(C)C)n1)Cc1cccc(F)c1O,21.71
13,COCCC(=O)N1CCC2(CCCN(Cc3cc(OC)ccc3F)C2)C1 (stereo not given),-0.03102
14,CNc1cc(C2CCCN(C(=O)c3ccc(=O)[nH]n3)C2)ccn1 (stereo not given),169.1
15,Cc1cc(N2C[C@H](C3CC3)[C@@H](N)C2)nc(N2CCCCC2)n1,11.86
16,CCn1c(C)nnc1CN(C)C1CCN(CCCOC)C1 (stereo not given),0.6511
17,CCc1ccc(C(=O)NC2CCN(c3cnn(C)c3)C2=O)o1 (stereo not given),0.5002
18,CNc1cc(C(=O)NCCC2=CSC3=NCCCN23)ccn1,99.62
19,CN1CC(C(=O)N2CCC(Oc3ccccc3Cl)CC2)CC1=O (stereo not given),1.662
20,O=C(NCc1ccccc1F)Nc1ccn(CCN2CCOCC2)n1,-47.91
21,CC(NCc1cccn1C)c1noc(-c2ccc(Cl)cc2)n1 (stereo not given),-2.056
22,COc1ccc(CC(=O)NCCn2nc3ccccn3c2=O)cc1,7.031
23,CC(=O)N1CCOCC2(C1)CN(S(C)(=O)=O)CCO2 (stereo not given),-9.255
24,COCCN1CCCC1c1nccnc1Nc1ncc(C)s1 (stereo not given),100

row,Compound,Percent Effect [%]
1,Cc1ccccc1N1CCN(C(=O)Cc2ccc3c(c2)OCO3)CC1=O,-22.32
2,O=C(NCc1ccc(C(=O)N2CCCC2)cc1)c1cn2c(n1)CNCC2,-4.939
3,O=C(NCCCn1cnnc1)C1CCCN(C2CCCC2)C1 (stereo not given),8.155
4,Cl.Cn1nc(C2CCCN(Cc3cc(F)ccc3F)C2)c2nccnc21 (stereo not given),109
5,O=C(CN1C(=O)CCC1=O)NCc1nn(C2CCCC2)c2c1CCCC2,-9.274
6,COCCN(CCN(C)C)C(=O)NC1CCc2ccccc2C1 (stereo not given),-2.569
7,NC(=O)CCn1ccc(NCc2cc(F)ccc2Br)n1,-14.37
8,CN(C)CCn1ccnc1C1CCN(C(=O)CCC(F)(F)F)CC1,-12.98
9,CCc1nc(C)c(C(=O)N(C)Cc2cnn(-c3cccc(OC)c3)c2)s1,-4.854
10,FC1(F)CCN(Cc2cccnc2)CC12CCN(c1ccccc1)C2.O=C(O)C(F)(F)F.O=C(O)C(F)(F)F.O=C(O)C(F)(F)F (stereo not given),93.27
11,Cc1ccc(N2CCC3(CCN(Cc4ccccn4)CC3)CC2)nn1,3.728
12,O=C(N1CCOCC1)N1CCc2ncnc(Oc3cccnc3)c2CC1.O=C(O)C(F)(F)F,0.6158
13,CCc1nccn1CCC(=O)N1CCCC1c1ccc(F)cc1 (stereo not given),18.71
14,CC(c1cccnc1)N(C)C(=O)NCCOc1ccc(C#N)cc1 (stereo not given),102.9
15,CC(c1nccs1)N(C)S(=O)(=O)NCc1ccccc1 (stereo not given),97.09
16,CC(C)C(=O)N1CCCC([C@@H]2C[C@H](C(F)F)n3ncnc3N2)C1 (stereo not given in full),140.3
17,O=C(Nc1ccccc1)N1C[C@H]2CC[C@@H]1CN(Cc1ccccc1)C2,-24.67
18,O=C(NCc1ccccn1)NCC(c1ccco1)N1CCCC1 (stereo not given),11.6
19,Cc1cc(C(=O)N2Cc3ccccc3OC3(CCOCC3)C2)nc(N)n1,-4.105
20,COCCNC(=O)NC1(c2ccccc2F)CC1,110
21,Cc1noc(NC(=O)c2ccc(Br)s2)n1,1.553
22,CN1CC(C(=O)NCCc2ccc3c(c2)OCO3)CC1=O (stereo not given),94.15
23,O=C(Cc1ccccn1)N1CCC2(CCCN(CC3CCOCC3)C2)C1 (stereo not given),-4.093
